± gives the standard deviation.
What was measured:
Conditions in all cases: modulator concentration 10 µM
[1] = test system: RAW-Dual (murine macrophage reporter line); assay: NF-kB reporter (SEAP) activity fold change vs agonist alone; higher = enhanced NF-kB activity
How it was run: (§1)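 Overnight stimulation with a PRR agonist followed pre-incubation for 1 hour at 37 °C with compound at 10 μM final. This was done in RAW-Dual murine macrophage reporter cells seeded at 50 000 per well in 384-well plates. NF-κB (SEAP, QUANTI-Blue absorbance at 620 nm) and IRF (Lucia luciferase, QUANTI-Luc luminescence) were read from the supernatant. Each reporter's fold change relative to the mean agonist-only control on the same plate was averaged over replicate plates.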

[2] = test system: RAW-Dual (murine macrophage reporter line); assay: IRF reporter (Lucia luciferase) activity fold change vs agonist alone; higher = enhanced IRF activity
How it was run: as §1

[3] = test system: RAW-Dual (murine macrophage reporter line); assay: viability score (confluency relative to resting cells, overnight) (fraction); higher = more viable, active = viable (0.7 or more)
How it was run: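 RAW-Dual macrophages in 384-well plates were incubated overnight with compound, final concentration 10 μM. Confluency images from IncuCyte were processed in IncuCyte software into two masks covering all imaged wells. The viability score is each well's confluency relative to resting cells, and a compound met the cutoff when both masks exceeded 70% of resting cells.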

[4] = agonist: CpG ODN 1826 0.5 ug/mL

Compound | NF-kB reporter [1, 4] | NF-kB reporter ([1]; agonist: LPS 0.1 ug/mL) | NF-kB reporter ([1]; agonist: MPLA […]) | IRF reporter ([2]; agonist: 3'3'-cGAMP 10 ug/mL) | IRF reporter ([2]; agonist: LPS 0.1 ug/mL) | IRF reporter ([2]; agonist: MPLA […]) | viability score [3]
Nc1nnc(C(=O)O)[nH]1 | 1.04 ± 0.083 | 1.14 ± 0.08 | 1.03 ± 0.043 | 1.06 ± 0.2 | 1.03 ± 0.1 | 1.23 ± 0.19 | 1 (active)
Cc1ccc(C)c(C(=O)c2ccccc2NC(=O)c2ccccn2)c1 | 0.733 ± 0.041 | 0.85 ± 0.071 | 0.839 ± 0.054 | 1.01 ± 0.068 | 1.18 ± 0.15 | 1.11 ± 0.13 | 1.01 (active)
Cc1ccc(C(=O)NC2CCN(c3ccc4nncn4n3)C2)c(C)c1 (configuration not stated) | 0.957 ± 0.13 | 1.02 ± 0.081 | 1.15 ± 0.15 | 1.03 ± 0.066 | 0.995 ± 0.18 | 0.935 ± 0.42 | 1 (active)
O=C(Cc1ccc([N+](=O)[O-])cc1)NN=Cc1cccnc1 | 1.05 ± 0.083 | 1.02 ± 0.074 | 0.972 ± 0.041 | 0.86 ± 0.066 | 1.09 ± 0.053 | 1.03 ± 0.14 | 1 (active)
CNc1ncnc2c1ncn2[C@@H]1O[C@H](CO)[C@@H](O)[C@H]1O [Prestw-338] | 0.931 ± 0.073 | 0.929 ± 0.09 | 1.16 ± 0.15 | 1.15 ± 0.043 | 1.25 ± 0.17 | 1.33 ± 0.25 | 1.05 (active)
OCCN1CCN(CCCN2c3ccccc3C=Cc3ccccc32)CC1 [Prestw-1456] | 0.862 ± 0.066 | 1 ± 0.082 | 1.37 ± 0.053 | 0.807 ± 0.029 | 1.06 ± 0.049 | 1.49 ± 0.18 | 0.904 (active)
CCOc1ccc2c(c1)C(c1ccccc1C(F)(F)F)CC(=O)N2 (configuration not stated) | 1.02 ± 0.17 | 1.05 ± 0.091 | 1.03 ± 0.1 | 1.09 ± 0.046 | 1.43 ± 0.33 | 1.57 ± 0.23 | 0.995 (active)
COC1(C)CCC2OC2(C)CCC2C1CC2(C)C (configuration not stated) | 1.31 ± 0.31 | 1.06 ± 0.053 | 1.04 ± 0.12 | 1.03 ± 0.041 | 1.28 ± 0.15 | 1.17 ± 0.13 | 0.87 (active)
CN1CCC(COc2cnc(-c3cccc(Cn4nc(-c5cccc(C#N)c5)ccc4=O)c3)nc2)CC1 | 0.884 ± 0.28 | 1 ± 0.055 | 1.06 ± 0.082 | 0.713 ± 0.04 | 1.11 ± 0.14 | 1.37 ± 0.36 | 0.625 (inactive)
CCCc1nc2ccccc2c(NC(=O)CN2CCOCC2)c1CC.O=C(O)C(=O)O | 1.01 ± 0.078 | 1.12 ± 0.093 | 1.01 ± 0.059 | 1 ± 0.048 | 1.48 ± 0.27 | 1.16 ± 0.13 | 1 (active)
COC(=O)Nc1nc2ccc(S(=O)c3ccccc3)cc2[nH]1 (configuration not stated) | 1.1 ± 0.065 | 1.04 ± 0.11 | 1.12 ± 0.059 | 0.279 ± 0.081 | 0.924 ± 0.11 | 0.536 ± 0.18 | 1.01 (active)
Cl.Nc1ccn([C@@H]2O[C@H](CO)[C@@H](O)C2(F)F)c(=O)n1 | 1.3 ± 0.31 | 0.921 ± 0.05 | 1.29 ± 0.087 | 1.25 ± 0.063 | 1.51 ± 0.17 | 1.32 ± 0.21 | 0.173 (inactive)
Cc1ccc2c(c1)C1(c3ccccc3)Nc3ccc(C)cc3C1(c1ccccc1)N2 (configuration not stated) | 0.878 ± 0.082 | 0.904 ± 0.078 | 0.86 ± 0.085 | 0.864 ± 0.071 | 0.996 ± 0.14 | 0.969 ± 0.19 | 1.02 (active)
CC(C(=O)O)c1ccc2c(c1)Cc1cccnc1O2 (configuration not stated) | 1.29 ± 0.17 | 1.41 ± 0.38 | 1.1 ± 0.1 | 0.966 ± 0.03 | 1.55 ± 0.28 | 1.15 ± 0.14 | 0.985 (active)
CCOc1nc2cccc(C(=O)OC(C)OC(=O)OC3CCCCC3)c2n1Cc1ccc(-c2ccccc2-c2nnn[nH]2)cc1 (configuration not stated) | 0.672 ± 0.089 | 0.762 ± 0.062 | 0.976 ± 0.092 | 1.1 ± 0.051 | 1.31 ± 0.089 | 1.47 ± 0.13 | 1.02 (active)
Cl.Cl.OCCN1CCN(CCCN2c3ccccc3Sc3ccc(C(F)(F)F)cc32)CC1 | 0.972 ± 0.047 | 0.893 ± 0.073 | 0.91 ± 0.05 | 0.895 ± 0.042 | 1.03 ± 0.15 | 0.947 ± 0.3 | 0.677 (inactive)
COc1ccc(Br)c(C(=O)N2CCCC2CS(=O)(=O)c2ccccc2)c1 (configuration not stated) | 0.982 ± 0.12 | 1.08 ± 0.085 | 0.957 ± 0.075 | 0.988 ± 0.051 | 0.984 ± 0.098 | 0.876 ± 0.11 | 1 (active)
Oc1c(Cl)cc(Cl)cc1Sc1cc(Cl)cc(Cl)c1O | 1.18 ± 0.11 | 0.917 ± 0.061 | 3.21 ± 0.07 | 0.564 ± 0.031 | 1.03 ± 0.16 | 1.1 ± 0.21 | 0.441 (inactive)
[O-][n+]1cccc(CO)c1 | 1.58 ± 0.067 | 1.96 ± 0.16 | 3.03 ± 0.16 | 1.14 ± 0.054 | 1 ± 0.19 | 1.4 ± 0.42 | 0.987 (active)
CCOc1ccc(-c2ccc(=O)n(CCNS(=O)(=O)CCc3ccccc3)n2)cc1 | 1.08 ± 0.081 | 1.22 ± 0.13 | 1.06 ± 0.083 | 1.2 ± 0.078 | 0.984 ± 0.07 | 1.3 ± 0.27 | 0.995 (active)
CCCOc1ccc(C=C2SC(N3CCN(c4ccccc4C)CC3)=NC2=O)cc1 | 1.06 ± 0.079 | 0.989 ± 0.078 | 0.975 ± 0.061 | 0.954 ± 0.049 | 0.988 ± 0.051 | 0.968 ± 0.14 | 1 (active)
COc1ccc(N(CC(=O)Nc2ccccc2C(F)(F)F)S(C)(=O)=O)cc1Cl | 0.96 ± 0.075 | 1.02 ± 0.097 | 0.979 ± 0.045 | 0.961 ± 0.17 | 1.02 ± 0.045 | 1.02 ± 0.19 | 1 (active)
Cc1nnc(C)n1N=Cc1ccc(Cl)c([N+](=O)[O-])c1 | 0.797 ± 0.062 | 0.874 ± 0.091 | 1.2 ± 0.1 | 0.898 ± 0.045 | 1.07 ± 0.072 | 1 ± 0.1 | 0.99 (active)
CCOC(=O)Cc1nnnn1C | 0.888 ± 0.27 | 1.02 ± 0.11 | 1.01 ± 0.14 | 1 ± 0.026 | 1.14 ± 0.15 | 1.17 ± 0.13 | 1 (active)
Cc1ccc(C23CC4CC(CC(CN)(C4)C2)C3)cc1.Cl | 0.827 ± 0.062 | 1.02 ± 0.063 | 1.95 ± 0.14 | 0.741 ± 0.031 | 1.27 ± 0.15 | 1.29 ± 0.13 | 0.46 (inactive)
CC(C)(C)c1ccc(-c2nc(-c3cccc([N+](=O)[O-])c3)no2)cc1 | 1.06 ± 0.1 | 0.972 ± 0.091 | 0.964 ± 0.025 | 1.02 ± 0.071 | 1.01 ± 0.098 | 1.05 ± 0.17 | 0.995 (active)

Reference: the supplement of paper PMC10646978
